The source of these data is PubChem BioAssay (Tox21).

Test [1] deals with Acetylcholinesterase (Homo sapiens) (UniProt P22303). As to the kind of experiment: Acetylcholinesterase (AChE) small molecule antagonists: colormetric cell-based qHTS assay (AID 1347395). Also: nearly all actives have a fitted effect of over 30% in size. Also: potency is read from the fitted curve at half-maximal effect. The essentials:
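SH-SY5Y cells; cpd 30 min 37 C; + DTNB/acetylthiocholine, 90 min 37 C; colorimetric thiocholine read; qHTS.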
A general note: Quantitative high-throughput screening tests each substance at several concentrations.

Test [2] shares this target. The test can be described thus: Acetylcholinesterase (AChE) small molecule antagonists: enzyme-based qHTS assay (AID 1347397). Also: nearly all actives have a fitted effect of over 55% in size. Also: potency is read from the fitted curve at half-maximal effect. The note with it: Potency: AChE enzyme activity inhibition; outcome: AChE enzyme activity inhibition. The essentials: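 Enzyme inhibition was scored from DTNB-detected thiocholine formed by recombinant human AChE acting on acetylthiocholine. The 30 min compound preincubation and 10 min substrate reaction were both run at room temperature, with DMSO as vehicle control.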

For test [3] the target is unchanged. The test can be described thus: Acetylcholinesterase (AChE) small molecule antagonists: fluorescence cell-based qHTS assay (AID 1347398). Also: nearly all actives have a fitted effect of over 50% in size. Also: potency is read from the fitted curve at half-maximal effect. The note with it: Potency: AChE activity; outcome: AChE activity. A digest of the protocol: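 Endogenous acetylcholinesterase of SH-SY5Y neuroblastoma cells is measured in situ. After overnight attachment and 30 min compound exposure, cells receive acetylthiocholine and Thiolite Green; fluorescence is read after 40 min at room temperature.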

Test [4] has the same target. As to the kind of experiment: Acetylcholinesterase (AChE) small molecule antagonists: enzyme-based qHTS assay with human liver microsomes (AID 1347399). Also: nearly all actives have a fitted effect of over 60% in size. Particulars: Potency: qHTS inhibition; outcome: qHTS inhibition. A digest of the protocol: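 Recombinant human AChE (50 mU/mL in the enzyme mix) and human liver microsomes (0.25 mg/mL final) were preincubated with compound and NADPH (0.25 mg/mL final) for 30 min at 37 C. Acetylthiocholine/DTNB was then added; thiocholine was read colorimetrically after 10 min at room temperature.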

Records with an inconclusive call do not appear. The source made the active and inactive calls. Calls follow the shape of the full dose curve.
% is scaled to controls: 0 for no effect and ±100 for the full control effect.

Chain of Acetylcholinesterase (Homo sapiens) (P22303 whole entry, looked up): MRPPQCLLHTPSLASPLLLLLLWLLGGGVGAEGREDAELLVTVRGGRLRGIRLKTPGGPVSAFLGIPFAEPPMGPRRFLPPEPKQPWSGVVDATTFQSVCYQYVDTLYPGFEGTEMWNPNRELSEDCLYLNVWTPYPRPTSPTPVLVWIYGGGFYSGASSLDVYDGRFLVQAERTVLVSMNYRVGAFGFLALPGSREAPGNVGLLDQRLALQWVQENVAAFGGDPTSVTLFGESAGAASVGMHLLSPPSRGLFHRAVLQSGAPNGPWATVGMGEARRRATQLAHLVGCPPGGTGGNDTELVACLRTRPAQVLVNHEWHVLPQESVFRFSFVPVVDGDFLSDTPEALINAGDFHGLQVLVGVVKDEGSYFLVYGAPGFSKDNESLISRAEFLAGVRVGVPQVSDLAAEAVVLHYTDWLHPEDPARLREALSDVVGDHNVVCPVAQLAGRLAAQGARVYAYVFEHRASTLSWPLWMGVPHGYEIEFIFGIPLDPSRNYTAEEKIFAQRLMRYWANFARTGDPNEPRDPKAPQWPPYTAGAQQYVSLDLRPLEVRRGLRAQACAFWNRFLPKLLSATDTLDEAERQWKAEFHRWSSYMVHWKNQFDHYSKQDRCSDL

Take `CCOc1cc(OCC)c(C(C)=O)cc1OCC`: the Potency result in test [1], in test [2], in test [3] and in test [4] was “inactive” each time.

For `COC(=O)Nc1ccc(Cl)c(Cl)c1`, the Potency entry in test [1], in test [2], in test [3] and in test [4] was “inactive” throughout.

In the case of `CCCOC(=O)CCCCC(=O)OCCC`, the Potency result in test [1], in test [2], in test [3] and in test [4] was “inactive” throughout.

For `CC(C)C(=O)OCc1ccccc1`, the Potency result in test [1], in test [2], in test [3] and in test [4] was “inactive” each time.

In the case of `CC(C)(C)c1cccc(O)c1`, the Potency entry in test [1], in test [2], in test [3] and in test [4] was “inactive” each time.

Turning to `O=C1NC(=O)[C@@]2(CCOc3ccc(F)cc32)N1`, the Potency result in test [1], in test [2], in test [3] and in test [4] was “inactive” in each case.

`C[Si](C)(C)O[Si](C)(C)O[Si](C)(C)C`: the Potency entry in test [1], in test [2], in test [3] and in test [4] was “inactive” in each case.

For the molecule `COc1cc2c(cc1N)oc1ccccc12`, the Potency entry in test [1], in test [2], in test [3] and in test [4] was “inactive” throughout.

Regarding `CCN(CC)C(=O)c1ccc(O)c(OC)c1`, the Potency entry in test [1], in test [2], in test [3] and in test [4] was “inactive” throughout.

Consider `O=C(NC(Cc1cc(=O)[nH]c2ccccc12)C(=O)O)c1ccc(Cl)cc1` (stereo not given), for which the Potency entry in test [1], in test [2], in test [3] and in test [4] was “inactive” each time.

Take `CCOC(=O)C(F)(F)F`: the Potency entry in test [1], in test [2], in test [3] and in test [4] was “inactive” in each case.

With `NC(=S)NNC(N)=S`, the Potency entry in test [1], in test [2], in test [3] and in test [4] was “inactive” throughout.

With `CCCCCCCCCCOS(=O)(=O)O`, the Potency entry in test [1], in test [2], in test [3] and in test [4] was “inactive” in each case.

For `CC(C)NC(=O)c1ccccc1N`, the Potency entry in test [1], in test [2], in test [3] and in test [4] was “inactive” in each case.

Regarding `CC(CN1CC(=O)NC(=O)C1)N1CC(=O)NC(=O)C1` (stereo not given), the Potency result in test [1], in test [2], in test [3] and in test [4] was “inactive” throughout.

For `Oc1ccc(-c2ccccc2)c(Cl)c1`, the Potency result in test [1], in test [2], in test [3] and in test [4] was “inactive” each time.

`CCCCCCCCCCCCCCO`: the Potency result in test [1], in test [2], in test [3] and in test [4] was “inactive” throughout.

With `COC(=O)[C@H]1[C@H]2C[C@@H]3c4[nH]c5cc(OC)ccc5c4CCN3C[C@H]2C[C@@H](OC(=O)c2cc(OC)c(OC)c(OC)c2)[C@@H]1OC`, the Potency entry in test [1], in test [2], in test [3] and in test [4] was “inactive” throughout.

With `CCCCCC1Nc2cc(C(F)(F)F)c(S(N)(=O)=O)cc2S(=O)(=O)N1` (stereo not given), the results for the Potency in test [1], in test [2] and in test [3] were 15.5 µM (active), 21.9 µM (active) and 9.77 µM (active), respectively. Besides, in test [4], the Potency entry was “inactive”.

Regarding `CCCCCCCCCCCCCCCCCC#N`, the Potency result in test [1], in test [2], in test [3] and in test [4] was “inactive” in each case.

Take `Cn1cc(S(C)=O)c(=O)c2ccc(F)cc21` (stereo not given): the Potency entry in test [1], in test [2], in test [3] and in test [4] was “inactive” throughout.

For `Oc1ccc(Cl)c2cccnc12`, the Potency result in test [1], in test [2], in test [3] and in test [4] was “inactive” throughout.

As for `CCCCCCCCCCCCCCCCBr`, the activity, negative = inhibition in test [1] was 0.0868% [at 23.6 µM] (inactive). Moreover, the activity change, negative = inhibition in test [2] is 2.89% [at 23.6 µM] (inactive); in test [3], -0.68% [at 23.8 µM] (inactive); in test [4] it was 0.57% [at 23.6 µM] (inactive).

In the case of `C1=Cc2ccccc2C1`, the Potency entry in test [1], in test [2], in test [3] and in test [4] was “inactive” each time.

As to `CCCCC(CC)C(=O)OCCOCCOCCOC(=O)C(CC)CCCC` (stereo not given), the Potency result in test [1], in test [2], in test [3] and in test [4] was “inactive” in each case.

For `Nc1cc(Cl)cc(S(=O)(=O)O)c1O`, the Potency result in test [1], in test [2], in test [3] and in test [4] was “inactive” in each case.

With `CCOC(=O)[C@H](CCc1ccccc1)N[C@@H](C)C(=O)N1CCC[C@H]1C(=O)O`, the Potency entry in test [1], in test [2], in test [3] and in test [4] was “inactive” throughout.

In the case of `CC(=O)c1sc(C)nc1C`, the Potency entry in test [1], in test [2], in test [3] and in test [4] was “inactive” throughout.

Regarding `OCCCCl`, the Potency result in test [1], in test [2], in test [3] and in test [4] was “inactive” each time.

For the molecule `CC(Cl)COP(=O)(OCC(C)Cl)OCC(C)Cl` (stereo not given), the Potency result in test [1], in test [2], in test [3] and in test [4] was “inactive” in each case.

On to `CCOC(=O)C1=NN(c2ccccc2)C(=O)C1`, for which the Potency result in test [1], in test [2], in test [3] and in test [4] was “inactive” throughout.

Take `COc1ccc(N)c([N+](=O)[O-])c1`: the Potency result in test [1], in test [2], in test [3] and in test [4] was “inactive” throughout.

With `O=c1oc2c(O)c(O)cc3c(=O)oc4c(O)c(O)cc1c4c23`, in test [1], the activity, negative = inhibition is -4.32% [at 23.6 µM] (inactive). Further, the results for the activity change, negative = inhibition in test [2], in test [3] and in test [4] were 3.59% [at 23.6 µM] (inactive), 4.39% [at 23.8 µM] (inactive) and -1.34% [at 23.6 µM] (inactive), respectively.

Regarding `CCC(C)(CCCC(C)C)OC(C)=O` (stereo not given), the Potency entry in test [1], in test [2], in test [3] and in test [4] was “inactive” each time.

Consider `COc1cc2c(c(OC)c1OC)-c1ccc(OC)c(=O)cc1[C@@H](NC(C)=O)CC2`, for which the Potency result in test [1], in test [2], in test [3] and in test [4] was “inactive” each time.

As for `CN1CCC(=C2c3ccccc3C=Cc3ccccc32)CC1`, the Potency entry in test [1], in test [2], in test [3] and in test [4] was “inactive” each time.

Regarding `C[N+](C)(C)CCOC(=O)CCC(=O)OCC[N+](C)(C)C`, the Potency entry in test [1], in test [2], in test [3] and in test [4] was “inactive” each time.

As to `[Cl][Sc]([Cl])[Cl]`, the Potency entry in test [1], in test [2], in test [3] and in test [4] was “inactive” throughout.

Regarding `O=C(NCCc1c[nH]c2ccccc12)c1cccnc1`, the Potency entry in test [1], in test [2], in test [3] and in test [4] was “inactive” throughout.

On to `CC(C)=CCCC(C)CCOC=O` (stereo not given), for which the Potency result in test [1], in test [2], in test [3] and in test [4] was “inactive” in each case.

On to `COc1cc(O)c(C(=O)c2ccccc2)cc1S(=O)(=O)O`, for which the Potency entry in test [1], in test [2], in test [3] and in test [4] was “inactive” each time.

As to `CCCCCCCCCCl`, the Potency result in test [1], in test [2], in test [3] and in test [4] was “inactive” each time.

Take `CC(c1cc(C(C)(C)C)cc(C(C)(C)C)c1O)c1cc(C(C)(C)C)cc(C(C)(C)C)c1O`: the Potency entry in test [1], in test [2], in test [3] and in test [4] was “inactive” throughout.

With `CCCCC(=O)O[C@]1(C(=O)CO)[C@@H](C)C[C@H]2[C@@H]3CCC4=CC(=O)C=C[C@]4(C)[C@@]3(F)[C@@H](O)C[C@@]21C`, the Potency entry in test [1], in test [2], in test [3] and in test [4] was “inactive” throughout.

With `CC1(C)O[C@@H]2C[C@H]3[C@@H]4CCC5=CC(=O)C=C[C@]5(C)[C@@]4(F)[C@@H](O)C[C@]3(C)[C@]2(C(=O)CO)O1`, the Potency entry in test [1], in test [2], in test [3] and in test [4] was “inactive” in each case.

On to `c1ccc2[nH]c(-c3cscn3)nc2c1`, for which the Potency result in test [1], in test [2], in test [3] and in test [4] was “inactive” each time.

For the molecule `COc1ccc(Nc2ccc(OC)cc2)cc1`, the Potency entry in test [1], in test [2], in test [3] and in test [4] was “inactive” each time.

In the case of `CCc1c(C)cc(N)c(CC)c1N`, the Potency in test [1] was 39.9 µM (active); in test [2] it was 71 µM (active); in test [3], 39.9 µM (active). For the same molecule, in test [4], the Potency entry is “inactive”.

For `CCCCCCCCCCCSCC(=O)O`, the Potency result in test [1], in test [2], in test [3] and in test [4] was “inactive” each time.

For the molecule `Cn1ccnc1`, the Potency result in test [1], in test [2], in test [3] and in test [4] was “inactive” each time.

On to `CC1COc2ccccc2N1C(=O)C(Cl)Cl` (stereo not given), for which the Potency result in test [1], in test [2], in test [3] and in test [4] was “inactive” throughout.

For the molecule `C/C=C/C(=O)O`, the Potency entry in test [1], in test [2], in test [3] and in test [4] was “inactive” throughout.

Consider `CC(C)(c1ccccc1)c1ccc(Nc2ccc(C(C)(C)c3ccccc3)cc2)cc1`, for which the Potency entry in test [1], in test [2], in test [3] and in test [4] was “inactive” each time.

In the case of `CC(=O)CC(C)(C)C1CCCCC1`, the Potency entry in test [1], in test [2], in test [3] and in test [4] was “inactive” throughout.

Regarding `CC(C)COC(=O)c1ccccc1`, the Potency entry in test [1], in test [2], in test [3] and in test [4] was “inactive” each time.

On to `CCOC(=O)C1=C(C)NC(C)=C(C(=O)OC)C1c1cccc([N+](=O)[O-])c1` (stereo not given), for which the Potency entry in test [1], in test [2], in test [3] and in test [4] was “inactive” throughout.

Consider `O=c1[nH]nc(-c2ccc([N+](=O)[O-])o2)o1`, for which the Potency result in test [1], in test [2], in test [3] and in test [4] was “inactive” in each case.

On to `COc1ccc(C(C)=O)cc1`, for which the Potency result in test [1], in test [2], in test [3] and in test [4] was “inactive” each time.

As for `CC(C)(CO)[N+](=O)[O-]`, the Potency entry in test [1], in test [2], in test [3] and in test [4] was “inactive” in each case.

With `CC(=O)OC1CC(C)OC(C)O1` (stereo not given), the Potency result in test [1], in test [2], in test [3] and in test [4] was “inactive” in each case.
